According to PMC10812921, “Transcriptional Coactivator BOB1 (OBF1, OCA-B) Modulates the Specificity of DNA Recognition by the POU-Domain Factors OCT1 and OCT2 in a Monomeric Configuration”:

Each sequence was assayed against POU1 (OCT1 POU domain);BOB1 (OBF1, OCA-B) (human;human, UniProt P14859;Q16633 260-458;1-256, |) (assay: EMSA-SELEX-seq; with BOB1 (ternary complex band); 20 mM Tris-HCl pH 7.6, 140 mM NaCl, 10% glycerol, 0.5 mM EDTA, 0.05% Triton X-100, 0.1 mg/mL BSA, 0.1 mg/mL poly(dI-dC), 5 mM DTT, room temperature, 20 min; high values mean tight binding). Conditions: protein: recombinant;recombinant; copies: 1;1; dsDNA, one strand shown.
Method in brief: (§1)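 Tagged POU-domain proteins were produced in E. coli BL21, purified under denaturing conditions and renatured before use. They were mixed at 30 ng with 300 ng of a PCR-amplified double-stranded random 35-nt library, with or without 28 ng coactivator protein, in 20 μL Tris–HCl pH 7.6 binding buffer, incubating 20 min at RT. Complexes cut from native 6% PAGE were eluted and PCR-amplified over four rounds, then sequenced by Illumina, with binding preference taken as the percentage of sequenced 8-mers matching a motif pattern.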
ATCATAAT was tested, and the binding signal was 0.0706 % of ANNNNAAN 8-mers.
ATTTGAAT was tested, and the binding signal was 1.92 % of ANNNNAAN 8-mers.
With AGTTGAAA the binding signal was 0.0531 % of ANNNNAAN 8-mers.
In the case of ACTGGAAA, the binding signal is reported as 0.0375 % of ANNNNAAN 8-mers.
AACTGAAT was tested, and the binding signal was 0.0562 % of ANNNNAAN 8-mers.
With AACAAAAG the binding signal was 0.0741 % of ANNNNAAN 8-mers.
For ACGGCAAT, the binding signal was 0.0336 % of ANNNNAAN 8-mers.
With AACGGAAT the binding signal was 0.0601 % of ANNNNAAN 8-mers.
For ACGGAAAC, the binding signal was 0.0289 % of ANNNNAAN 8-mers.
With AAGCTAAC the binding signal was 0.0191 % of ANNNNAAN 8-mers.
With ATGTTAAA the binding signal was 0.0956 % of ANNNNAAN 8-mers.
With AGCAGAAG the binding signal was 0.0308 % of ANNNNAAN 8-mers.
With AGTGAAAG the binding signal was 0.0624 % of ANNNNAAN 8-mers.
For AAGAGAAG, the binding signal was 0.0402 % of ANNNNAAN 8-mers.
For AAGCTAAG, the binding signal was 0.0187 % of ANNNNAAN 8-mers.
In the case of ACGTCAAC, the binding signal is reported as 0.0187 % of ANNNNAAN 8-mers.
For AGGCGAAG, the binding signal was 0.0242 % of ANNNNAAN 8-mers.
In the case of AAGCCAAT, the binding signal is reported as 0.0261 % of ANNNNAAN 8-mers.
In the case of ACTTCAAA, the binding signal is reported as 0.0336 % of ANNNNAAN 8-mers.
AGACCAAG was tested, and the binding signal was 0.0164 % of ANNNNAAN 8-mers.
With ACAACAAC the binding signal was 0.0133 % of ANNNNAAN 8-mers.
For ACGTCAAT, the binding signal was 0.0269 % of ANNNNAAN 8-mers.
ATGACAAT was tested, and the binding signal was 0.0453 % of ANNNNAAN 8-mers.
In the case of AACAGAAC, the binding signal is reported as 0.018 % of ANNNNAAN 8-mers.
In the case of AAGAGAAT, the binding signal is reported as 0.0738 % of ANNNNAAN 8-mers.
In the case of ACATCAAG, the binding signal is reported as 0.0265 % of ANNNNAAN 8-mers.
With ATAATAAG the binding signal was 0.094 % of ANNNNAAN 8-mers.
AGCCAAAC was tested, and the binding signal was 0.0261 % of ANNNNAAN 8-mers.
With ATACAAAT the binding signal was 0.526 % of ANNNNAAN 8-mers.
For AGAATAAT, the binding signal was 0.0948 % of ANNNNAAN 8-mers.
For AGAAAAAT, the binding signal was 0.0921 % of ANNNNAAN 8-mers.
In the case of ACCATAAA, the binding signal is reported as 0.0304 % of ANNNNAAN 8-mers.
In the case of ATCTTAAG, the binding signal is reported as 0.0503 % of ANNNNAAN 8-mers.
ACGACAAT was tested, and the binding signal was 0.025 % of ANNNNAAN 8-mers.
With AACGTAAC the binding signal was 0.0211 % of ANNNNAAN 8-mers.
AGCGTAAA was tested, and the binding signal was 0.0347 % of ANNNNAAN 8-mers.
In the case of AGCGCAAG, the binding signal is reported as 0.0144 % of ANNNNAAN 8-mers.
In the case of ACCCGAAT, the binding signal is reported as 0.0219 % of ANNNNAAN 8-mers.
In the case of AGGCTAAC, the binding signal is reported as 0.0191 % of ANNNNAAN 8-mers.

The sequences below were run against T1, POU2 (OCT2 POU domain);BOB1 (OBF1, OCA-B) (human;human, UniProt P09086;Q16633 175-386;1-256, |) in the same assay as above. Conditions: protein: recombinant;recombinant; copies: 1;1; dsDNA, one strand shown.
T1 sequence 1: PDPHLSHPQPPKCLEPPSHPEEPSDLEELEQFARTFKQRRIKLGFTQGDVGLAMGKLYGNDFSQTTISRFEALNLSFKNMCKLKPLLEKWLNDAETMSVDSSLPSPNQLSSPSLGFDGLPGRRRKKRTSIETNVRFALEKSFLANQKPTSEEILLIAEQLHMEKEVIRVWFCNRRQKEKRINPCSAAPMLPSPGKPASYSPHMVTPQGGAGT
T1 sequence 2: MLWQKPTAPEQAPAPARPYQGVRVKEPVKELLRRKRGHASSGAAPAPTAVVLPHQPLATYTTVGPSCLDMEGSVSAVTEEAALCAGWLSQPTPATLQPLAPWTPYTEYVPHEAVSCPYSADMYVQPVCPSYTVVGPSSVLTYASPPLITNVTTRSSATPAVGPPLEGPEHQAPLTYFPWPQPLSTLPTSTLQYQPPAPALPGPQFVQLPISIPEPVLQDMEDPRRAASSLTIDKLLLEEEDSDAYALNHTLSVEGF
Method in brief: as §1
With ATCATAAT the binding signal was 0.0636 % of ANNNNAAN 8-mers.
ATTTGAAT was tested, and the binding signal was 2.32 % of ANNNNAAN 8-mers.
In the case of AGTTGAAA, the binding signal is reported as 0.0512 % of ANNNNAAN 8-mers.
With ACTGGAAA the binding signal was 0.0429 % of ANNNNAAN 8-mers.
With AACTGAAT the binding signal was 0.0735 % of ANNNNAAN 8-mers.
For AACAAAAG, the binding signal was 0.0454 % of ANNNNAAN 8-mers.
For ACGGCAAT, the binding signal was 0.0289 % of ANNNNAAN 8-mers.
For AACGGAAT, the binding signal was 0.0627 % of ANNNNAAN 8-mers.
ACGGAAAC was tested, and the binding signal was 0.0305 % of ANNNNAAN 8-mers.
AAGCTAAC was tested, and the binding signal was 0.0215 % of ANNNNAAN 8-mers.
With ATGTTAAA the binding signal was 0.0892 % of ANNNNAAN 8-mers.
AGCAGAAG was tested, and the binding signal was 0.0264 % of ANNNNAAN 8-mers.
For AGTGAAAG, the binding signal was 0.0504 % of ANNNNAAN 8-mers.
In the case of AAGAGAAG, the binding signal is reported as 0.0438 % of ANNNNAAN 8-mers.
For AAGCTAAG, the binding signal was 0.0272 % of ANNNNAAN 8-mers.
ACGTCAAC was tested, and the binding signal was 0.0165 % of ANNNNAAN 8-mers.
In the case of AGGCGAAG, the binding signal is reported as 0.0297 % of ANNNNAAN 8-mers.
AAGCCAAT was tested, and the binding signal was 0.0272 % of ANNNNAAN 8-mers.
With ACTTCAAA the binding signal was 0.0256 % of ANNNNAAN 8-mers.
With AGACCAAG the binding signal was 0.014 % of ANNNNAAN 8-mers.
For ACAACAAC, the binding signal was 0.0124 % of ANNNNAAN 8-mers.
ACGTCAAT was tested, and the binding signal was 0.0322 % of ANNNNAAN 8-mers.
For ATGACAAT, the binding signal was 0.0471 % of ANNNNAAN 8-mers.
In the case of AACAGAAC, the binding signal is reported as 0.0231 % of ANNNNAAN 8-mers.
AAGAGAAT was tested, and the binding signal was 0.0553 % of ANNNNAAN 8-mers.
With ACATCAAG the binding signal was 0.033 % of ANNNNAAN 8-mers.
In the case of ATAATAAG, the binding signal is reported as 0.126 % of ANNNNAAN 8-mers.
With AGCCAAAC the binding signal was 0.0182 % of ANNNNAAN 8-mers.
With ATACAAAT the binding signal was 0.498 % of ANNNNAAN 8-mers.
AGAATAAT was tested, and the binding signal was 0.122 % of ANNNNAAN 8-mers.
AGAAAAAT was tested, and the binding signal was 0.09 % of ANNNNAAN 8-mers.
ACCATAAA was tested, and the binding signal was 0.0264 % of ANNNNAAN 8-mers.
With ATCTTAAG the binding signal was 0.0438 % of ANNNNAAN 8-mers.
With ACGACAAT the binding signal was 0.0297 % of ANNNNAAN 8-mers.
In the case of AACGTAAC, the binding signal is reported as 0.0272 % of ANNNNAAN 8-mers.
AGCGTAAA was tested, and the binding signal was 0.0396 % of ANNNNAAN 8-mers.
With AGCGCAAG the binding signal was 0.0165 % of ANNNNAAN 8-mers.
With ACCCGAAT the binding signal was 0.0248 % of ANNNNAAN 8-mers.
In the case of AGGCTAAC, the binding signal is reported as 0.0223 % of ANNNNAAN 8-mers.
